Compound activity as filed in PubChem.
A selection: hits, their analogues and other compounds. The true share with any hit is near 10%.
FLuc inh = Firefly luciferase inhibition profiling of diverse chemical library using quantitative high-throughput screening; Luciferin 4-monooxygenase (Photinus pyralis), P08659; purified P. pyralis luciferase, luminescence, biochemical; Potency, µM (doses to about 115 µM), actives largely listed as inhibitors; 76,000 tested, 2.5% active; AID 1347043, 2019; note: nearly all actives have a fitted effect of over 65% in size
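Purified P. pyralis luciferase (10nM final) in 50mM Tris acetate pH 7.5, 10mM Mg acetate, 0.01% Tween-20, 0.05% BSA with 10uM D-luciferin and 10uM ATP. Compounds titrated qHTS. Luminescence imaged on CCD.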
3T3 cytotox = Cytotoxic Profiling in NIH 3T3 Cell Line of Diverse Libraries Using Quantitative High-Throughput Screening; NIH 3T3 viability, CellTiter-Glo ATP luminescence, 48-72 h; Potency, µM (top dose mostly 96.7 µM), usual class: inhibitors; 94,000 tested, 4.3% active; note: nearly all actives have a fitted effect of over 55% in size
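Luminescent ATP readout (CellTiter-Glo, 10 min RT) after 48 or 72 hr compound exposure of NIH 3T3 cells seeded at 400 cells/well in 1536-well format; quantitative HTS.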
NPR1 antag = Natriuretic polypeptide receptor (hNpr1) antagonism - Primary qHTS; HEK293 hNpr1 GloSensor cGMP, ANP-stimulated luminescence; 76,000 tested, 1.6% active; Potency, µM (titrated, usually from 46.3 µM), hits mostly inhibitors; Atrial natriuretic peptide receptor 1 (Homo sapiens), P16066; calls by dose curve; note: nearly all actives have a fitted effect of over 60% in size
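HEK293 cells stably expressing human Npr1 and cGMP GloSensor pGS-40F, loaded 2 h with 2% GloSensor reagent, given compound 30 min at room temperature. Luminescence read before and 20 min after 0.1 nM hNppA.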
HEK cytotox = Cytotoxic Profiling in HEK 293 Cell Line of Diverse Libraries Using Quantitative High-Throughput Screening; Potency, µM (top dose mostly 115 µM), most hits filed as inhibitors; 94,000 tested, 6.6% active; HEK 293 viability, ATP luminescence (CellTiter-Glo), 48-72 h; note: nearly all actives have a fitted effect of over 60% in size
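HEK 293 cells at 250 cells/well were exposed to compounds by pintool transfer for 48 or 72 hr at 37 degree Celsius, 5% CO2. Viability was read as ATP-coupled luminescence with CellTiter-Glo after 10 min at room temperature.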
GPT2 inh = Primary qHTS assay for inhibitors of Glutamate pyruvate transaminase 2 (GPT2); Alanine aminotransferase 2 (Homo sapiens), Q8TD30; Recombinant GPT2, coupled pyruvate oxidase/HRP Amplex Red fluorescence; Potency, µM (titrated, usually from 57.7 µM), usual class: inhibitors; 100,000 tested, 0.25% active; AID 1671188, 2021; note: nearly all actives have a fitted effect of over 60% in size
Target sequence (Q8TD30 whole entry, looked up): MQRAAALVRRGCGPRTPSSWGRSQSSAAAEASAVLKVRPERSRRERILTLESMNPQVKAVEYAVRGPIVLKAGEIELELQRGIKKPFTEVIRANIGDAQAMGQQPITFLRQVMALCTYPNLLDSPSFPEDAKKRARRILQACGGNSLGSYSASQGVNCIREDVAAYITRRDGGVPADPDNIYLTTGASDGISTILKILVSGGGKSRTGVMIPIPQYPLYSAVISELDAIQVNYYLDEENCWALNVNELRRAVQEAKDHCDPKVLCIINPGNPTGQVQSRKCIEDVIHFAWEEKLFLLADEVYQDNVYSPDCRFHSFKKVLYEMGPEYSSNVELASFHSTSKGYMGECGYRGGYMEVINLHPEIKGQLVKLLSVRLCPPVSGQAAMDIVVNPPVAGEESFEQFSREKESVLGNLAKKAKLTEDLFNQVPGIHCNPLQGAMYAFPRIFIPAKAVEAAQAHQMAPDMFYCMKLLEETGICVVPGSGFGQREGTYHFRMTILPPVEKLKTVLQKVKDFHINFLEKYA
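Inhibition is scored from Amplex Red fluorescence generated when pyruvate oxidase and HRP act on pyruvate released by GPT2. Reactions contain 10ng/uL enzyme, 250uM a-KG and 2mM L-alanine and run 30 min at room temperature.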
Numbers stand for hits; - = inactive; ? = inconclusive; . = not tested or not shown; [ ] = another dose, or the depositor's remark. Unless noted, calls come from the whole dose curve; as a rule, active = well fitted curve in the direction sought with a large enough effect; inconclusive = small, poorly fitted or top-dose-only effect, or another doubt; inactive = no such curve, though single readings can be large; an effect the other way counts as inactive or inconclusive.

SMILES	FLuc inh	3T3 cytotox	NPR1 antag	HEK cytotox	GPT2 inh
CCc1cccc(NC(=O)CC2CCCN(c3cnn(CC4CC4)c(=O)c3)C2)c1 (stereo not given)	-	39.8µM	-	?	-
Cn1nc(C2CCCNC2)c2c(C(=O)NC3CC3)cc(C3CC3)nc21 (stereo not given)	.	-	.	-	-
Cc1ccccc1CN1Cc2nc(-c3cncnc3)ccc2OCC1=O	-	100µM	-	?	-
CS(=O)(=O)CCC(=O)N1CCC2(CC1)[C@H](O)C[C@@H]2OCCN	-	-	-	-	?
COC(=O)[C@@H]1Cc2c([nH]c3ccccc23)[C@H]2C[C@H](NCCO)C[C@@H](c3ccccc3)N21	?	45µM	-	?	-
Cc1ccc(CN2Cc3[nH]cnc3C[C@H]2c2nc(-c3ccc4ccccc4c3)no2)cc1	63µM	45µM	-	63µM	-
COc1ccc(Oc2c(Cl)cnn(C3c4ccccc4-c4ccccc43)c2=O)cc1	.	.	.	.	-
COc1ccccc1-c1cnc(NC(=O)c2ccc(F)c(Cl)c2)c2c1CCO2	18µM	?	-	?	-
Cc1noc2c(-c3cccnc3NC3CCC(O)CC3)cc(-c3ccccc3)nc12 (stereo not given)	-	?	-	?	-
CN1CCC2(C1)CN(CC1CC1)c1ccc(C(=O)NC3CCCCC3)cc12 (stereo not given)	-	79µM	-	89µM	-
CC1=C[C@@H](CNC(=O)CN(C)C)[C@H](C(C)C)C[C@H]1Cc1nc2ccc(C)cc2[nH]1	-	79µM	-	?	-
Cc1ccc(N)cc1O	.	.	.	.	11.2µM
COc1ccc(Nc2ccnc(N3CCC(NC(=O)Nc4ccc(Cl)cc4)CC3)n2)cc1	.	32µM	.	20µM	-
COc1ccc(-c2noc(-c3ncn4c3COC(c3ccc(F)cc3)C4)n2)c(OC)c1 (stereo not given)	-	32µM	-	35µM	-
O=C(O)CCC(=O)N1Cc2[nH]cnc2C[C@H]1c1nc(-c2ccc(Cl)cc2)no1	71µM	-	-	-	-
O=C(Nc1ccc(F)c(Cl)c1)c1cnc(-c2ccccc2)nc1-c1ccncc1	-	25.1µM	?	35.5µM	-
CCn1cc(S(=O)(=O)NC2CCN(C(=O)N3CC4CC(C3)[C@H]3CCCC(=O)N3C4)CC2)cn1 (stereo not given in full)	-	-	-	-	-
NC(=O)c1cccnc1N1CCC(Oc2ccc(Cl)cc2)(C(=O)O)CC1	-	-	-	-	-
CNC(=O)c1cc(C2CC2)nc2c1c(C1CCN([S+](=O)([O-])c3ccc(C)cc3)C1)nn2C (stereo not given)	.	-	.	?	.
COc1ccc(C(=O)N2CC(N(C3CCOCC3)S(C)(=O)=O)C2)cc1OC	-	-	-	-	-
Cc1cccc(C(=O)N2CCC(Cc3ncc(C)n3C(C)C)C2)c1 (stereo not given)	-	-	-	-	-
CC(C)C[C@@H]1N[C@H](C(=O)NCc2cccs2)Cc2c[nH]c3cccc1c23	-	40µM	-	40µM	?
Cn1ncc2c(C(=O)Nc3ccccc3F)cc(-c3ccc(C(F)(F)F)cc3)nc21	.	35.5µM	.	?	.
CCn1cc(CN2CCN(C(=O)c3cccs3)CC2)ccc1=O	?	?	-	?	?
Cn1nc(C2CCN(C(=O)Cc3ccc(F)cc3)CC2)[nH]c1=O	-	-	-	-	-
SMILES	FLuc inh	3T3 cytotox	NPR1 antag	HEK cytotox	GPT2 inh
O=C(NC1CCc2nn(CC3CC3)c(=O)n2CC1)c1ccc2nc[nH]c2c1 (stereo not given)	-	-	-	-	-
Cc1nn(-c2ccccc2)c2c1C(C1CC1)N(C1CN([S+](=O)([O-])c3ccccc3)C1)C2=O (stereo not given)	.	-	.	?	.
CC(=O)NC1(C)CN(Cc2ccc(-c3cccc(F)c3)s2)C1	?	?	-	?	-
O=C(C[C@H]1NC(=O)c2ccccc2NC1=O)Nc1nc(-c2ccncc2)cs1	-	?	-	-	-
Cc1ccccc1OCc1nc(C2CN(C(=O)Cc3cccc(F)c3)C2)no1	-	40µM	-	45µM	-
NCc1cccc(-c2cccc(C(F)(F)F)c2)c1	.	79µM	.	?	-
COc1ccc(-c2cnc([C@@H]3COCCN3C3CCCCC3)[nH]2)cc1	-	?	-	32µM	-
Cc1nn(-c2ccccc2)c2c1C(C(C)C)N(C1CCCN(C(=O)N(C)C)C1)C2=O (stereo not given)	.	-	.	-	.
COc1ccc(-c2cc(-c3c(C)noc3C)c3cncn3c2)cc1	-	?	-	?	-
CC(C)Oc1ccc(CN2CCc3nc(N(C)C)[nH]c(=O)c3CC2)cc1	-	-	-	-	-
O=C(Nc1ccc2c(N3CCCC3)ncnc2c1)c1cc(F)ccc1Cl	-	?	-	?	-
O[C@@H]1C[C@@H](c2nc(-c3ccc(F)cc3)no2)N(Cc2ccc(F)cc2)C1	-	?	-	100µM	-
COc1cccc(-c2ccc(CN3CCCC(NC(=O)Nc4ccccc4)C3)cc2)c1 (stereo not given)	.	22µM	.	?	-
COCCNC(=O)c1cc(-c2cccc(C(F)(F)F)c2)c2nncn2n1	.	-	.	-	-
CCOCC1(C)COc2ccc(C(=O)Nc3cccnc3)cc2N1 (stereo not given)	-	-	-	?	-
C[C@@H]1C(=O)O[C@H]2[C@H]1CC[C@@]1(C)Cc3sc(NC(=O)COc4ccccc4)nc3[C@@H](C)[C@H]21	-	-	-	?	-
Cc1ccccc1CN1CCc2c(n(Cc3ccccc3)n(-c3ccccc3)c2=O)C1	-	89µM	-	89µM	-
COc1cccc(CNC(=O)CN2CC3CC(C2)[C@H]2CCCC(=O)N2C3)c1 (stereo not given in full)	-	-	-	-	-
COc1ncc(CN2CC[C@@H]3OCC(=O)N(Cc4cccc(C(N)=O)c4)[C@H]3CC2)cn1	-	?	-	-	-
Cc1ccncc1C(=O)N1CC(N(C)Cc2cccnc2)C1	35µM	-	-	-	-
Cc1ccc2c(n1)N(C)[C@H](CO)CCN(C(=O)Nc1ccccc1)C2	-	-	-	-	-
Cc1cc(C)c(C#N)c(-c2ccc(C(C)N3CCOCC3)cc2)n1 (stereo not given)	-	?	?	?	-
Cc1nn(-c2ccccc2)c2c1C(C(C)C)N(C1CCCN(C(=O)C3CC3)C1)C2=O (stereo not given)	.	?	.	28µM	.
O=C1NC2(CCN(Cc3ccsc3)CC2)COc2ccccc21	-	?	-	63µM	-
COc1ccc(-c2nnc(C[C@@H]3C[C@@H](C(C)C)[C@H](CN4CCN(C)CC4)C=C3C)o2)cc1	-	40µM	-	32µM	?
